Screening data from PubChem.
Marburg entry inh: inhibitors of Marburg virus binding or cell entry; Marburg virus pseudotyped entry inhibition, cell reporter; Potency, µM (doses to about 37.8 µM), inactives show at the top dose activity change, negative = inhibition, actives largely listed as inhibitors; 300,000 tested, 1.8% active; AID 540276; calls by dose curve; tested in HEK293 cells; further: potency means the concentration at half of the fitted maximal effect
LASV entry inh: blocks Lassa virus binding to or entry into cells. Potency, µM (titrated, usually from 37.9 µM), for inactives: at the top dose activity change, negative = inhibition, actives largely listed as inhibitors. AID 540256. 300,000 tested, 1.2% active. Lassa virus pseudotype entry inhibition, cell reporter; calls by dose curve; tested in HEK293 cells; further: potency means the concentration at half of the fitted maximal effect; nearly all actives have a fitted effect of over 50% in size
Pf growth 96h: inhibits malaria parasite growth, 96 h; 320,000 tested, 6.9% active; AID 504834; Potency, µM (doses to about 28.7 µM), without a hit: at the top dose activity change, negative = inhibition, most hits filed as inhibitors; P. falciparum luciferase reporter growth, 96 h; further: potency means the concentration at half of the fitted maximal effect
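P. falciparum expressing integrated firefly luciferase, in erythrocytes at 2% hematocrit, 0.05% parasitemia, incubated with compounds 96 h at 37 C, 5% CO2. Growth inhibition read as loss of luminescence; two-generation exposure targets delayed-death apicoplast inhibitors.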
Pf growth 48h: inhibits P. falciparum growth in the first generation, 48 h | P. falciparum luciferase growth in erythrocytes, 48 h | Potency, µM (top dose mostly 28.7 µM), inactives show at the top dose activity change, negative = inhibition, actives largely listed as inhibitors | 310,000 tested, 5.9% active | AID 504832; further: potency means the concentration at half of the fitted maximal effect
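Luciferase-expressing parasites in RBCs, 2% Hct / 0.1% parasitemia final; RPMI 1640 + 0.5% Albumax; 37 C, 5% CO2, one generation; luminescence read-out, lower signal = inhibition.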
HCMV antiviral: human cytomegalovirus inhibition | HFF cells, HCMV-luciferase reporter, 72 h; hits give low values | activity change, negative = inhibition, % at 57.5 µM | 410,000 tested, 4.5% active; in the data active means activity change below about -60%; inconclusive means no clear call, values can overlap the other calls; inactive means above about -39%
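Screen run at 2 compound doses on HFFs infected with reporter HCMV, MOI 1 PFU/cell. Luciferase activity from cell lysates at 72 h post infection gave inhibition relative to buffer-only and Salinomycin wells.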
HCV inhibitor: inhibitors of hepatitis C virus infection; Potency, µM (highest dose often 41.8 µM), for inactives: at the highest dose activity change, negative = inhibition, hits mostly inhibitors; Huh7.5.1 HCVcc-Cre infection, luciferase reporter, 44 h; 340,000 tested, 3.4% active; further: potency means the concentration at half of the fitted maximal effect
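Antiviral activity was scored by luciferase reporter output from cells infected with HCVcc-Cre (~0.5 moi) in presence of compound, 44 h infection period, cells seeded 1,000/well 4 h prior.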
* marks the source's active call; other numbers are inactive results; ? = inconclusive; nt = not tested or not shown; [ ] = dose if it differs, or a comment. The list is not random: actives were taken first. Their share in the collection is about 14%. Unless noted, the call rests on the fitted dose curve; in most records, active means well fitted inhibition curve with a large enough effect; inconclusive means small, poorly fitted or top-dose-only effect, or another doubt; inactive means no such curve, though single readings can be large or run the other way. On the % scale 0 is the no-effect control and ±100 the full control effect.

SMILES	Marburg entry inh	LASV entry inh	Pf growth 96h	Pf growth 48h	HCMV antiviral	HCV inhibitor
CC(C)=CCC/C(C)=C/CC/C(C)=N/O	1%	-8%	-13%	2%	20	6%
COc1ccccc1N(CC(=O)NCc1ccco1)S(C)(=O)=O	?	1%	25%	-12%	1	15%
Cc1ccccc1NC(=S)NC(NC(=O)c1ccco1)C(Cl)(Cl)Cl (stereo not drawn)	-11%	-7%	9.3µM*	?	41	-1%
COc1ccc(C2c3ccc4ccccc4c3Oc3ncn(CCN4CCOCC4)c(=N)c32)cc1OC (stereo not drawn)	nt	nt	13µM*	9.3µM*	38	?
Cc1cc(C)c(NC(=O)c2cc(C)nc3c2c(C)nn3-c2cccc(F)c2)c(C)c1	nt	?	nt	nt	22	nt
COC(=O)c1c(NC(=O)COc2ncnc3ccccc23)sc(C)c1C	-4%	-5%	?	-17%	9	?
Cc1ccc2cc(CN(Cc3cccs3)C(=O)c3ccco3)c3nnnn3c2c1C	7%	1%	11%	22%	nt	1%
COc1ccc(C2CCCCCN2C(=O)C2CCN(S(=O)(=O)c3ccc(C)cc3)CC2)cc1 (stereo not drawn)	nt	nt	nt	nt	64	nt
NC(Cc1ccc(C(F)(F)F)cc1)c1csc(Nc2cc(NCc3ccco3)ncn2)n1 (stereo not drawn)	nt	nt	nt	nt	-39	nt
Cc1ccc2nc(-c3ccc(NC(=O)CN4CCN(C(=O)c5ccco5)CC4)cc3)sc2c1	-16%	?	1.5µM*	2.3µM*	-12	?
COc1ccc(C2=NOC(C(=O)NCc3ccccc3)C2)cc1 (stereo not drawn)	?	?	7.4µM*	?	33	15%
COc1ccc(C2C=C(c3ccccc3)Nc3nc(NC(=O)c4cccc([N+](=O)[O-])c4)nn32)cc1 (stereo not drawn)	-11%[46.1 µM]	16%[46.1 µM]	nt	nt	-8	nt
O=C(NCCc1cccs1)C1CC(c2cccc(F)c2)=NO1 (stereo not drawn)	nt	nt	1.7µM*	?	-12	3.5µM*
Cc1ccc(N(C)S(=O)(=O)c2ccc3[nH]cc(C(=O)NCCCN4CCOCC4)c(=O)c3c2)cc1C	nt	nt	?	2.3µM*	0	-24%
COc1cc2c(cc1OC)-c1c(OC)c(OC)cc3c1[C@H](C2)[N+](C)(C)CC3	24%	0%	0.37µM*	?	-74*	?
CCOC(=O)C1=C(CC)Nc2ccccc2N=C1NC(=O)c1ccc(S(=O)(=O)N2CCOCC2)cc1	-3%[46.1 µM]	-20%	15µM*	?	-26	-25%
Nc1ncnc2c1ncn2[C@@H]1O[C@H](CNC(=O)[C@@H](N)Cc2ccc(C(F)(F)F)cc2)[C@@H](O)[C@H]1O	5%	nt	nt	nt	-14	-4%
COc1ccc(-c2c[n+](CC(=O)OC3CC(C)CCC3C(C)C)c3n2CCC3)cc1 (stereo not drawn)	nt	nt	?	?	-100*	?
Cc1cccc(N2CCN(S(=O)(=O)c3ccc4oc(=O)c5ncn(C)c5c4c3)CC2C)c1 (stereo not drawn)	nt	-7%[46.1 µM]	nt	nt	13	nt
CCc1ccccc1-n1c(SCC(=O)Nc2ccc(C)cc2)nc2n[nH]c(C)c2c1=N	nt	?	nt	nt	-69*	nt
CCCCC(=O)N1CCN(c2nc3ccc(Br)cc3s2)CC1	0%[46.1 µM]	?	18%	48%	-13	11µM*
Cc1cccc(NC(=O)CSc2nnc(CNC(=O)c3ccc(S(=O)(=O)N(C)C)cc3)n2-c2ccc(F)cc2)c1	?	?	?	-14%	7	?
COc1ccc(C(=O)NN(C)c2nc(-c3ccccc3)nnc2C(F)(F)F)cc1	8%	-10%	-16%	20%	-13	8%
CCOC(=O)C1=C(CP(=O)(c2ccccc2)c2ccccc2)NC(=O)NC1c1ccc(OC)cc1 (stereo not drawn)	1%	-7%	?	?	-29	13%
Cc1cc(N2CCCC(C(=O)Nc3ccc4c(c3)CCC4)C2)n2ncnc2n1 (stereo not drawn)	-15%	-8%	16%	-19%	-27	?
SMILES	Marburg entry inh	LASV entry inh	Pf growth 96h	Pf growth 48h	HCMV antiviral	HCV inhibitor
CC(C)Oc1cccc(C(=O)Nc2ncn[nH]2)c1	-3%[46.1 µM]	30%[46.1 µM]	?	28%	-2	-9%
Fc1ccccc1NC(=S)NN(Cc1ccccc1)c1ccccc1	1%	18%	nt	-26%	-10	10%
CCOC(=O)c1ccc(NC2c3ccccc3C(=O)N2c2ccc(C)cn2)cc1 (stereo not drawn)	nt	nt	12µM*	nt	5	12%
N#Cc1ccc(/C=C\c2nccc3c2[nH]c2ccccc23)cc1	?	15%	-26%	3.3µM*	-77*	?
[O-][n+]1ccccc1SSc1cccc[n+]1[O-]	nt	nt	0.48µM*	0.85µM*	nt	nt
COc1cc(/C=N/Nc2ccccc2)ccc1O	?	-25%[46.1 µM]	10µM*	?	-29	-11%
Cc1cc(-c2nnc(CCC(=O)N(C)CCc3ccccc3)o2)no1	nt	nt	9%	25%	62	-3%
CN(CC(=O)NC1CCCCCCC1)S(=O)(=O)c1cccc2cccnc12	nt	nt	11%	nt	-62*	-16%
COc1ccc2sc3c(=O)[nH]c4ccccc4c3c2c1	2%[46.1 µM]	-1%	0%	7%	-83*	-21%
CC(C)NS(=O)(=O)c1ccc(NC(=S)NC(=O)c2ccc(-c3ccccc3)cc2)cc1	?	-23%	2.6µM*	6.6µM*	-19	?
O=C(NCCCN1CCCC1)c1ccc2c(Cl)c3c(nc2c1)CCCC3	5.6µM*	?	-17%	-5%	-73*	11µM*
COc1ccc(NC(=O)N2c3ccc(OC)cc3[C@@H](NCc3ccc(C)o3)[C@H](C)[C@H]2c2ccccc2)cc1	nt	nt	nt	nt	6	nt
Cc1ccc(SCC(=O)NCC2COc3ccccc3O2)cc1 (stereo not drawn)	-17%	9%	?	-18%	-65*	14%
NC(=O)c1ccc(Nc2nc(C(N)COCc3ccccc3)cs2)cc1 (stereo not drawn)	nt	nt	nt	nt	-37	nt
O=C(COc1ccc([N+](=O)[O-])cc1)Nc1cc(S(=O)(=O)N2CCCCC2)ccc1N1CCCCC1	0%	5%	?	?	-21	3%
Cc1cccc(CNC(=O)c2ccc3nc(Cc4ccccc4F)oc3c2)n1	17%	-4%	-2%	-22%	97	-17%
COC(=O)c1sc2ccccc2c1NC(=O)c1ccc(S(=O)(=O)N2CCCCC2C)cc1 (stereo not drawn)	?	-20%	13µM*	15µM*	?	-24%
CCCNC(=O)OC[C@H]1O[C@H](CCON=C(C)CCN2CCCCc3nc(C)c(C)cc32)C=C[C@H]1Oc1ccc(OC)cc1	-26%[14.2 µM]	nt	nt	nt	nt	nt
Clc1ccc(-c2nc3ccccc3nc2-c2ccccc2)cc1	-19%	2%	2%	8%	-5	-14%
Cc1ccc(S(=O)(=O)Cn2nnnc2C(C(C)C)N2CCN(Cc3ccco3)CC2)cc1 (stereo not drawn)	-8%	-4%	10%	10µM*	20	13%
